Each structure is given as a SMILES string. Values without a mark were called inactive. Results filed as inconclusive are left out. Calls of active or inactive are those of the source. Unless noted, calls follow the shape of the dose curve; as a rule, active = well fitted curve in either direction with a large enough effect (not every such curve was filed as active); inconclusive = small, poorly fitted or top-dose-only effect, or another doubt; inactive = flat fitted curve, though single readings scatter.

Assay [1] concerns the target Lysosomal acid glucosylceramidase (Homo sapiens) (UniProt P04062). Kind of assay: Glucocerebrosidase-p2 (AID 348; in the data active = potency below about 10 µM; also: potency is read from the fitted curve at half-maximal effect). The settings on record: purified GBA, blue fluorogenic substrate, 40 min. Summed up: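 Compounds titrated from 0.6 nM upwards against 0.2 nM enzyme in pH 5.9 citric acid/KH2PO4, taurocholate, tween-20; blue fluorogenic substrate 80 uM, 40 min room temperature, stopped and read Ex 365/Em 440 for AC50.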

A short description of assay [2]: AP1 Signaling Pathway (AID 357).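 Also: ME-180 reporter cells stimulated with EGF at its EC50 level; % is scaled to controls: 0 for no effect and ±100 for the full control effect.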 Particulars: ME-180 AP-1-bla reporter, EGF-induced, beta-lactamase ratio, 5 h; at 7.69 µM (top of the series) unless noted. Summed up:
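A ratiometric CCF4 readout (405 nm excitation; 460 and 530 nm emission) quantified AP-1-driven beta-lactamase in ME-180 cells after 5 h with compound and EC50 EGF; AC50 values were derived for activators and inhibitors.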

Assay [3] addresses Cytochrome P450 1A2 (Homo sapiens) (UniProt P05177). In words: p450-cyp1a2 (AID 410; calls by dose curve; also: potency is read from the fitted curve at half-maximal effect;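 as to activity change, negative = inhibition: -100% = full effect of reference inhibitor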). Particulars: recombinant CYP1A2, luciferin-ME demethylation, luminescence; series mostly up to 11.4 µM. Summed up:
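20nM CYP1A2 with 100uM Luciferin-ME (at Km) in 100mM KPO4; compound preincubated 10 min, NADPH regeneration added, 60 min at room temperature. Luciferin quantified by luminescence after detection reagent; normalized to 57 uM furafylline.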

Assay [4] can be described thus: NFAT Signaling Pathway (AID 444).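 Also: carbachol stimulus at about its EC50 of 1 µM final; % is scaled to controls: 0 for no effect and ±100 for the full control effect.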 Particulars: Jurkat NFAT-bla M1, carbachol, beta-lactamase ratio, 5 h; at 7.69 µM (top of the series) unless noted. The method, boiled down:
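Jurkat cells with NFAT-driven β-lactamase reporter and co-expressed M1 receptor, stimulated with carbachol (final 1 uM, ~EC50), compound titration, 5 h at 37 °C. CCF4 loaded 1 h at RT; 460/530 nm ratio gave %activity and AC50.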

A short description of assay [5]: Stat Signaling Pathway (AID 446).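 Also: ME-180 cervical cancer cells given 40 pM IL-6 alongside compound; SIE-controlled beta-lactamase reporter measured as 460/530 nm FRET emission ratio; % is scaled to controls: 0 for no effect and ±100 for the full control effect.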 Particulars: ME-180 SIE beta-lactamase reporter, IL-6 stimulated, 5 h; at 7.69 µM (top of the series) unless noted. The method, boiled down:
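ME-180 cells carrying a SIE-driven beta-lactamase reporter are stimulated with 40 pM IL-6 for 5 h at 37C in the presence of compound. The 460/530 nm FRET substrate ratio is read after 2.5 h at RT. Data are normalised to 300 pM IL-6 and to 125 nM JAK inhibitor controls.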

Assay [6] addresses Glucocorticoid receptor (Homo sapiens) (UniProt P04150). Kind of assay: GR-GFP Redistribution (AID 450;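 active = compounds whose dose series gives a full or clear partial fitted curve of increased nuclear translocation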; also: potency is read from the fitted curve at half-maximal effect). The settings on record: U2OS GR-GFP nuclear translocation, laser cytometry, 2 h.
The target is the same in assay [7]. In words: GR-EFC Redistribution (AID 451; calls by dose curve; also: potency is read from the fitted curve at half-maximal effect). Particulars: CHO-K1 GR-EFC translocation, beta-gal luminescence, 2 h. The method, boiled down:
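CHO-K1 cells expressing nuclear EA and GR-ED fragments of b-gal; compounds titrated up to 46 uM final, 2 h at 37 C. GR nuclear translocation read as complemented b-gal luminescence after 1 h RT detection.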

The target in assay [8] is Mitogen-activated protein kinase 10 (Mus musculus) (UniProt Q61831). Kind of assay: JNK3 AlphaScreen Assay (AID 530).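 Also: kinase came from lysate of stimulated human HepG2 cells; signal reports phosphorylation of biotinylated GST-cJun 1-79 at Ser73 with 10 µM ATP; % is scaled to controls: 0 for no effect and ±100 for the full control effect.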 Particulars: JNK3 lysate, c-Jun phosphorylation; series mostly up to 11.4 µM. The method, boiled down:
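Pre-activated (IL-1β/TNFα) JNK3 in HepG2 lysates phosphorylates biotin-GST-cJun(1-79), 10 uM ATP; anti-phospho-cJun(Ser73) AlphaScreen read at room temperature, pH 7.6 Tris buffer. Compounds pre-incubated 15 min as titrations.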
On the technique in general: In Alpha technology, singlet oxygen from a donor bead excites a nearby acceptor bead.

Assay [9] concerns the target 3',5'-cyclic-AMP phosphodiesterase 4B (Homo sapiens) (UniProt Q07343). In words: qHTS Assay for Inhibitors of PDE-IV (AID 607; active = well fitted activation curve with a large enough effect in the main read-out, with a control signal flat, not every such curve was filed as active; also: % of control where 0% means no effect). Particulars: HEK293 ACTOne CNG channel cells, membrane potential fluorescence; series mostly up to 22.9 µM. Summed up:
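HEK293 ACTOne cells with CNG channel (1000/well), endogenous PDE4; membrane potential dye, compounds up to 22.9 uM final. Fluorescence Ex 535/Em 590; RO 20-1724 (100 uM final) as reference.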
For orientation: Quantitative high-throughput screening tests each substance at several concentrations.

The nature of assay [10]: qHTS Assay for Identification of Small Molecule Agonists for Hypoxia Response Element Signaling Pathway (AID 914; active = well fitted activation curve with a large enough effect in the signal ratio, with a control signal flat, not every such curve was filed as active; the % refers to the signal ratio; also: % of control where 0% means no effect). Particulars: ME-180 (cervical carcinoma) HRE-bla reporter, beta-lactamase ratio, CoCl2, 17 h; activation: hits give high values. Summed up:
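qHTS titration; ME-180 HRE-bla cells; EC50 CoCl2 co-treatment, 17 h at 37 degrees Celsius; CCF4 dye, ex 405nm, em 460nm and 530nm; %Activity from ratio; AC50.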

Assay [11] addresses Cytochrome P450 2C19 (Homo sapiens) (UniProt P33261). Kind of assay: qHTS Assay for Inhibitors and Substrates of Cytochrome P450 2C19 (AID 899; active = well fitted inhibition curve with a large enough effect; also: % is scaled to controls: 0 for no effect and ±100 for the full control effect; nearly all actives have a fitted effect of over 60% in size). Particulars: recombinant CYP2C19, luciferin-H EGE luminescence; series mostly up to 11.4 µM. The method, boiled down:
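5 nM human CYP2C19 with 10uM Luciferin-H EGE (at KM) in 50mM KPO4, compound preincubated 10 min at 37C, then NADPH regeneration for 60 min at 37C. Luciferin read by luminescence after detection reagent; normalized to 57uM ketoconazole as full inhibition.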

Sequence of 3',5'-cyclic-AMP phosphodiesterase 4B (Homo sapiens) (Q07343 whole entry, looked up): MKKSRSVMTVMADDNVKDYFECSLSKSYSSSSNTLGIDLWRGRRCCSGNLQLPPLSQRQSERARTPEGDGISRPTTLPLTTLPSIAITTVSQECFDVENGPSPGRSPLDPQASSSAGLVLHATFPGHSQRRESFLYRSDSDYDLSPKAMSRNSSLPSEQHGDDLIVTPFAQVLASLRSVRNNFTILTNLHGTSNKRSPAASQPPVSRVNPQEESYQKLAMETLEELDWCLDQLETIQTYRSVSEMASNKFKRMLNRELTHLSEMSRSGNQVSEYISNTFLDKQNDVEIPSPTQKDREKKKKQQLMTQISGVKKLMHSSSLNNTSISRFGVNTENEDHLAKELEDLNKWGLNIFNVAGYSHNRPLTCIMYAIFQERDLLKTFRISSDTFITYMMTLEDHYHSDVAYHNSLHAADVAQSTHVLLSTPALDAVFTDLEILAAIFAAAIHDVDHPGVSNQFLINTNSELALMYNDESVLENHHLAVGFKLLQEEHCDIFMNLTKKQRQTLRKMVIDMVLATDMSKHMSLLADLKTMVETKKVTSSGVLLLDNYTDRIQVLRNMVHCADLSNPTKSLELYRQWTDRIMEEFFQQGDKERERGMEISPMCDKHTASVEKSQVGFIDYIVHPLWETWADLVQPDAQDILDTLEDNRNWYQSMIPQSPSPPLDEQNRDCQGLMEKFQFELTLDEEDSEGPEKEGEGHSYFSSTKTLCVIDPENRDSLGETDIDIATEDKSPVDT
Sequence of Cytochrome P450 1A2 (Homo sapiens) (P05177 whole entry, looked up): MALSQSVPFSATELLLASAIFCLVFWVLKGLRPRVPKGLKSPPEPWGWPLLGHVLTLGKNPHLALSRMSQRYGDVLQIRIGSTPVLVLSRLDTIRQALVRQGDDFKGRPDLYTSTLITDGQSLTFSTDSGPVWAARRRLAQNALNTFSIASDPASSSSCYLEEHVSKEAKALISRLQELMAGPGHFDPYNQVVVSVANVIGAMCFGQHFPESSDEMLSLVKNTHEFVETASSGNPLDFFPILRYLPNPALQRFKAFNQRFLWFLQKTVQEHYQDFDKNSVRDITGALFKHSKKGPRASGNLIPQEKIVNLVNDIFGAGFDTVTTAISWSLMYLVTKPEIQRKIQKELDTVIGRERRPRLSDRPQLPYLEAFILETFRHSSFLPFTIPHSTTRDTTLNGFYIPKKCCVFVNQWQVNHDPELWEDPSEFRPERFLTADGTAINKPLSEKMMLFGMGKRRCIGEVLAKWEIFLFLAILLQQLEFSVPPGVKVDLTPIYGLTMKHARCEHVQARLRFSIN
Sequence of Lysosomal acid glucosylceramidase (Homo sapiens) (P04062 whole entry, looked up): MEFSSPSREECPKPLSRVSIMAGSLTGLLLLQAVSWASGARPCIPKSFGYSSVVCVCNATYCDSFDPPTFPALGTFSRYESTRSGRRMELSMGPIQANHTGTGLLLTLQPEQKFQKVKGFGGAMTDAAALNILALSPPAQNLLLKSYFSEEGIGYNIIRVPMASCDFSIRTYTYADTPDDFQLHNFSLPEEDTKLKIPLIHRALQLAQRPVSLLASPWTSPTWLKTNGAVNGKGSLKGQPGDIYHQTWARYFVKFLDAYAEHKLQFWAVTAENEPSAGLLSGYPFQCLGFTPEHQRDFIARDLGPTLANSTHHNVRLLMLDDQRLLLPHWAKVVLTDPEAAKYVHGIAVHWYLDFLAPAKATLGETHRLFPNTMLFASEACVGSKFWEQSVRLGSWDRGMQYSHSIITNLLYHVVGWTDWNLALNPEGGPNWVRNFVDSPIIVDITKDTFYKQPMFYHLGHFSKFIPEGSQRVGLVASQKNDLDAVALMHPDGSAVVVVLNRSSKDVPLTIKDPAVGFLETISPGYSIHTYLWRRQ
Sequence of Glucocorticoid receptor (Homo sapiens) (P04150 whole entry, looked up): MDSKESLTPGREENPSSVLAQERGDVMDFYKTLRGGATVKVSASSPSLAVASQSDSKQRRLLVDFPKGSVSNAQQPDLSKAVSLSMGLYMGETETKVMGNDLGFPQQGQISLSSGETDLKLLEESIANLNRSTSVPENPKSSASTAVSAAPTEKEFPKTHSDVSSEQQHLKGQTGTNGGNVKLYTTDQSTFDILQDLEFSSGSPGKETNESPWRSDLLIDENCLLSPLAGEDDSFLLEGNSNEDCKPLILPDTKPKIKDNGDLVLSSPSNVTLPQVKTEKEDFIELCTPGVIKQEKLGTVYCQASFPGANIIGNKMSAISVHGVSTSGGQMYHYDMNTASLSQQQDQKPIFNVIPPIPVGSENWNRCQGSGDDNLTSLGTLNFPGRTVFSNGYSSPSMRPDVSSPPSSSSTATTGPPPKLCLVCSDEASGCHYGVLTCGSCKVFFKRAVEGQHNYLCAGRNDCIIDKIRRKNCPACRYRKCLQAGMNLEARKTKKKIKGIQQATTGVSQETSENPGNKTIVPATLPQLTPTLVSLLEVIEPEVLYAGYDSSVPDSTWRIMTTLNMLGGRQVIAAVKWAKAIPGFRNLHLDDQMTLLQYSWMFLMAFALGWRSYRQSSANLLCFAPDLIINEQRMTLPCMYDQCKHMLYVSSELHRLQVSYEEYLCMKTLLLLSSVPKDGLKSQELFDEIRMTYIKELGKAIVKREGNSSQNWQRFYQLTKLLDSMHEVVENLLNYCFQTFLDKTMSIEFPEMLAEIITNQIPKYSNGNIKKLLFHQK
Sequence of Cytochrome P450 2C19 (Homo sapiens) (P33261 whole entry, looked up): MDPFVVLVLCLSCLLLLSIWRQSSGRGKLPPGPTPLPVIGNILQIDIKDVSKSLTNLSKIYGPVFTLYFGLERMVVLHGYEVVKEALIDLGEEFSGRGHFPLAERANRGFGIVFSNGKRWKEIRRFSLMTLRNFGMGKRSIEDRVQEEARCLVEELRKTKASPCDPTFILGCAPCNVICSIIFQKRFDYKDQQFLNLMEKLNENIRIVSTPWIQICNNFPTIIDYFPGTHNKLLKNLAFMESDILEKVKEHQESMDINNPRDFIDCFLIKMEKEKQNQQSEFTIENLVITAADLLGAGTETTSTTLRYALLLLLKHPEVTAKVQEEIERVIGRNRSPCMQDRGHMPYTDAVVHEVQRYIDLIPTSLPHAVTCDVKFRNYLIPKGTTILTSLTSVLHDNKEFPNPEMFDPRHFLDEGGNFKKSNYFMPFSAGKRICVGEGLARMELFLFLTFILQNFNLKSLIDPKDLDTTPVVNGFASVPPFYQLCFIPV

On to `C[C@@]12CC(=O)[C@@H]3[C@@H](CCC4=CC(=O)CC[C@]43C)[C@@H]1CC=C2CC(=O)O`, for which the Potency in [1] was > 11.4 µM; in assay [6], > 46 µM; in [7], > 9.22 µM. Also, the activity change, negative = inhibition in assay [2] was -4.3%; in [4], 23.5%. Further, the Potency entry in assay [3], in [8] and in assay [9] was “inactive” throughout. The activity, negative = inhibition in assay [5] was 2.31%. The activation in [10] was -1.62%.

As for `CC1(C)[C@@H]2CC[C@]1(CC(=O)O)[C@H](Cl)C2`, the Potency in [1] was > 11.4 µM; in assay [6] it was > 46 µM; in assay [7] it was > 9.22 µM. Moreover, the activity change, negative = inhibition in [2] is 9.82%; in assay [4], 2.95%. For the same compound, the Potency result in [3], in assay [8] and in assay [9] was “inactive” in each case. Also, the activity, negative = inhibition in assay [5] was 6.68%. For the same compound, in assay [10], the activation is 2.22%.

Turning to `CC(C)N(CC(=O)O)CC(=O)O`, the Potency was > 11.4 µM in assay [1], > 46 µM in assay [6] and > 9.22 µM in assay [7]. The activity change, negative = inhibition was 11.5% in [2] and 4.66% in assay [4]. Further, the Potency result in assay [3] and in [9] was “inactive” each time. Moreover, the activity, negative = inhibition in assay [5] was 10.4%.

`N=C(N)SCC(=O)O`: the figures for the Potency in assay [1], in assay [6] and in [7] were > 11.4 µM, > 46 µM and > 9.22 µM, respectively. Further, the results for the activity change, negative = inhibition in [2], in assay [3] and in assay [4] were -10.2%, -10.2% [at 2.29 µM] and 6.44%, respectively. Also, the activity, negative = inhibition in assay [5] was -4.57%. Besides, the Potency result in assay [8] and in assay [11] was “inactive” throughout.

Take `COC(=O)[C@]1(C)CCC(c2ccc(C)cc2)=C(CC(=O)O)C1`: the values for the Potency in assay [1], in assay [6] and in [7] were > 11.4 µM, > 46 µM and > 9.22 µM, respectively. In addition, the activity change, negative = inhibition in [2] was -2.42%; in assay [3], -8.4% [at 2.29 µM]; in assay [4] it was -1.89%. The activity, negative = inhibition in [5] is 2.79%. In addition, the Potency result in assay [8] and in [9] was “inactive” throughout. Further, the activation in assay [10] is 4.66%.

With `NC(=O)C[C@H](N)C(N)=O`, the results for the Potency in assay [1], in assay [6] and in assay [7] were > 11.4 µM, > 46 µM and > 9.22 µM, respectively. For the same compound, the activity change, negative = inhibition in assay [2] was -1.63%; in assay [4], 12.4%. For the same compound, the Potency entry in assay [3], in assay [8] and in [9] was “inactive” in each case. For the same compound, in assay [5], the activity, negative = inhibition was 2.81%. In addition, in [10], the activation is 9.57%.

As for `O[C@@H](COc1cccc2ccccc12)CN1CCOCC1`, the Potency in [1] was > 11.4 µM; in [3] it was 3.98 µM (active); in assay [6], > 46 µM; in assay [7], > 9.22 µM. Moreover, the activity change, negative = inhibition in [2] is 3.83%; in assay [4], 4.33%. Also, in assay [5], the activity, negative = inhibition was 3.7%. Moreover, the Potency entry in assay [8] and in assay [9] was “inactive” throughout. In addition, the activation in [10] was 3.28%.
